KCNQ2 block: inhibitors of rat KCNQ2 potassium channel. B-score at 10 µM. AID 2156. CHO-K1 KCNQ2, FluxOR thallium flux, 20 min; active compounds read low. actives 1.1% (n = 310,000);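 active = fluorescence ratio B-score at most minus 3 library SDs, with starting brightness B-score within 2 library SDs, cut at about -5.5 in these data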
Target sequence (O88943 whole entry, looked up): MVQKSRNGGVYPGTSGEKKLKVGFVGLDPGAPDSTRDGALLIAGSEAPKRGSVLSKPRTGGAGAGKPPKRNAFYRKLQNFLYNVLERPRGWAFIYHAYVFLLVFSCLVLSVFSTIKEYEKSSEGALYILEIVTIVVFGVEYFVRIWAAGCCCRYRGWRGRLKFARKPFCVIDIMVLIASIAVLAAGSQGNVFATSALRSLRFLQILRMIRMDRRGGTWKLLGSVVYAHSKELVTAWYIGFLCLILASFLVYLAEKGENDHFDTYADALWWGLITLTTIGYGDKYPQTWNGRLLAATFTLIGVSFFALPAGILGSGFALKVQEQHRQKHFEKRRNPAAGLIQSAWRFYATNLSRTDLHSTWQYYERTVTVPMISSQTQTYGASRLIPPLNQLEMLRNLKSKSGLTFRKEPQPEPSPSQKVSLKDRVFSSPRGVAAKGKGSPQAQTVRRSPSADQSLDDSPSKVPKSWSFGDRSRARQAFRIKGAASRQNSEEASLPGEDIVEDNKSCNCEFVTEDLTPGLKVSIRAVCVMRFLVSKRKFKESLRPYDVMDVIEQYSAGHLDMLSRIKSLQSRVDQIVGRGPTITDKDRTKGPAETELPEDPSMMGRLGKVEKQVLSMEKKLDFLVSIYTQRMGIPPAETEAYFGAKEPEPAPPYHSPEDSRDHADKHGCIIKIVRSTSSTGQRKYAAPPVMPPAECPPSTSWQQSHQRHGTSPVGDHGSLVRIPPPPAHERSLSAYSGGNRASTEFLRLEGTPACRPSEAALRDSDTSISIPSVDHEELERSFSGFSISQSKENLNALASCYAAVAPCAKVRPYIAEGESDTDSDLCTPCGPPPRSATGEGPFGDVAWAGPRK
KCNQ2 enhance: enhances the rat KCNQ2 potassium channel; AID 2239; CHO-K1 KCNQ2, FluxOR thallium flux fluorescence; active compounds read high; B-score at 10 µM; actives 0.54% (n = 310,000); O88943;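 active = fluorescence ratio B-score at least 3 SD of library B-scores, with initial fluorescence B-score within 3 of them, cut at about 5.3 in these data; same plate scores as AID 2156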;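 note: B-score of peak minus minimum over baseline fluorescence ratio after K+ and Tl+ stimulus; positive B-score means potentiation of KCNQ2 with more thallium influx and brighter signal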
* = called active by the depositor; i = inactive; nt = not tested or not shown. In the library only some 1.6% were active in any assay of this set; here they are far more common.

SMILES	KCNQ2 block	KCNQ2 enhance
CC1CC1C(=O)NCCc1ccc(Cl)cc1 (centres undefined)	i	0.51
O=C1NC(=O)/C(=C\c2ccc(O)cc2O)S1	i	nt
CCC(=O)N1c2ccc(S(=O)(=O)NCc3ccccc3)cc2CC1C (centres undefined)	i	nt
O=C(Cn1nc(-c2ccccc2)nc1-c1ccccc1)OC1CCCCC1	-6.1*	-6.1
O=Cc1ccccc1-c1cn(CCCOCc2ccccc2)nn1	i	nt
N#C/C(C(=O)N1CCCC1)=C1/N=C(N)c2ccccc21	i	0.06
CC(=O)Nc1ccc(S(=O)(=O)NC2CC3CCC2C3)cc1 (centres undefined)	i	nt
CCOC(=O)c1cc(CC)sc1NC(=O)Cc1ccccc1	-5.7*	-5.7
Oc1ccc(Br)cc1-c1cc(-c2ccco2)[nH]n1	i	nt
CN1CCN(Cc2cccc3ncccc23)CC1CCO (centres undefined)	i	nt
Cc1cc(Cl)c(S(N)(=O)=O)cc1OCC(=O)NC1CCCCC1	i	nt
Cn1nccc1C(=O)N(CCN1CCCCC1)CC1CCCN(C2CCCC2)C1 (centres undefined)	i	nt
CC(=O)N(Cc1ccc(Br)cc1)c1cccc(C)c1C	-6.5*	-6.5
COc1cccc(CN2CCC(n3nccc3NC(=O)CCCc3ccccc3)CC2)c1	i	0.31
COc1ccc(NS(=O)(=O)c2c(C)cc(C)cc2C)cn1	i	nt
O=C(COC(=O)c1ccc2ccccc2n1)c1ccc(F)cc1	i	0.91
Cc1occc1C(=O)NC(C)c1ccc2c(c1)OCO2 (centres undefined)	i	nt
O=C(CSc1nc2ccccc2o1)Nc1ccc(N2CCOCC2)cc1	i	nt
CC1CCCCC1NC(=O)C(Cc1ccccc1)NS(=O)(=O)c1cccs1 (centres undefined)	i	nt
CCOC(=O)c1c(-c2ccc(C)o2)csc1NC(=O)COC(=O)c1cccs1	-6*	-6
CC1=C(C(N)=O)C(c2cccs2)n2nc(-c3cccc(C)c3)nc2N1 (centres undefined)	i	0.02
COc1ccccc1C(=O)NNC(=O)C(=O)NC(C)(C)C	i	3.8
Cc1ccc(Cn2c(O)c(N=O)c3ccccc32)cc1	-6.7*	-6.7
S=c1[nH]c2ccc(Cl)cc2s1	i	21*
CCN1CCN(S(=O)(=O)c2ccc(Cl)c(C(=O)Nc3ccccc3N3CCCCC3)c2)CC1	-5.6*	-5.6
SMILES	KCNQ2 block	KCNQ2 enhance
Cn1c(SCC(=O)OCc2ccccc2)nnc1-c1ccco1	i	nt
O=C(c1ccco1)N1CCN(C(=O)c2ccc(-c3cccc(C(F)(F)F)c3)o2)CC1	i	0.1
CN(CCCN1CCOCC1)C(=O)c1cc(COc2cccc(C(F)(F)F)c2)on1	i	nt
COc1ccc(OC)c(C(=O)NC(CC(N)=O)c2ccc(N3CCN(c4ccc(F)cc4)CC3)c([N+](=O)[O-])c2)c1 (centres undefined)	i	0.71
O=C(NCc1ccco1)c1nc2nc(-c3cccs3)cc(C(F)(F)F)n2n1	i	0.75
CCCCCCC(=O)N/N=C/c1ccco1	i	10*
Cc1cc(SCC(=O)c2cccs2)n2nc(C)c(-c3ccccc3)c2n1	i	6*
Cc1ccc(NC2CCCCC2NS(=O)(=O)c2ccccc2)c(C)c1 (centres undefined)	i	nt
CC(=O)C(C(C)=O)C(c1ccccc1)c1nc2ccccc2[nH]c1=O (centres undefined)	i	0.62
c1ccc(-c2nc3c4ccccc4ccn3c2CN2CCCCC2)cc1	-5.6*	-5.6
Cc1ccc(O)c(Nc2c3ccccc3nc3ccccc23)c1	-5.6*	-5.6
COc1ccc(OCC(=O)Nc2c(C(=O)N(CCN(C)C)Cc3ccco3)oc3ccccc23)cc1	i	nt
CC(C)(C)OC(=O)N1CCC(CC2CC(c3cccc(Br)c3)=NO2)(C(=O)NCC2CCCCC2)CC1 (centres undefined)	-8.1*	-8.1
CC(=O)N(C(C)=O)n1c(C)nc2sc3c(c2c1=O)CCCC3	i	1.3
COc1ccc(/C=C/C(=O)N(CC(C)C)CC(C)C)cc1Br	-5.9*	-5.9
CCc1nc(C)cn1S(=O)(=O)c1cc(F)ccc1OC	i	1.9
CC(C)C/C=C1\CCc2c([nH]c3ccccc23)C1=O	i	2.2
Nc1cn(C2OC(CO)C(O)C2O)c(=O)[nH]c1=O (centres undefined)	i	1.8
Cc1cc(C)c2nc(NCCCNC(=S)NCCCN(C)C)c(C#N)cc2c1	-7.3*	-7.3
COC(=O)CSc1nnc(-c2ccc(NS(=O)(=O)c3ccccc3)cc2)o1	-6.2*	-6.2
CCOc1ccc2cc(C3CC(c4ccco4)=NN3S(C)(=O)=O)c(=O)[nH]c2c1 (centres undefined)	i	nt
Cc1nc(CN(C)C(=O)c2cc(COc3ccc4ncccc4c3)on2)cs1	i	0.86
Clc1ccc(COc2ccccc2CNCc2cccnc2)cc1	i	0.38
Cc1ccccc1C(=O)NC(CC(C)C)C(=O)Nc1ccc(F)c([N+](=O)[O-])c1 (centres undefined)	i	nt
O=C(Cn1cc([N+](=O)[O-])cn1)NCc1cc2ccccc2[nH]1	i	0.32
SMILES	KCNQ2 block	KCNQ2 enhance
Fc1cccc(CO/N=C/c2c(-c3ccccc3)nc3ccc(Cl)cn23)c1	-6.8*	-6.8
COCCn1c(SCC(=O)N2CCCc3ccccc32)nc2ccccc2c1=O	-6.7*	-6.7
Cc1ccc([N+](=O)[O-])c2c1C(N1CC(C)OC(C)C1)C(C)(C)O2 (centres undefined)	i	nt
CCn1c(=O)c2cc(C(=O)N(C)c3ccc(OC)cc3OC)sc2c2ccccc21	i	nt
CCOC(=O)CSC1=C(C#N)C(c2ccco2)C(C(=O)Nc2cccc(C(F)(F)F)c2)=C(C)N1 (centres undefined)	-7.2*	-7.2
CCC(C)(C)NC(=O)C(c1ccc(C)cc1)N(CC1CCCO1)C(=O)CNC(=O)c1cccs1 (centres undefined)	-5.8*	-5.8
CCC1CN(C)C2Cc3c([nH]c4ccccc34)C(=O)CC1C2C(=O)OC (centres undefined)	i	nt
COc1ccc2c(Cl)c(C(=O)NN3CCN(C)CC3)sc2c1	i	nt
COc1ccccc1OCCCOc1c(Cl)cc(C)cc1Cl	i	0.23
COc1ccc(CCN=C(N)C(C)c2ccccc2)cc1OC (centres undefined)	i	0.65
CNC(=S)Nc1sc2c(c1C(=O)OC)CCC2	i	5.6*
CC1CCCCN1C(=O)c1cc2nc(-c3ccccc3)cc(-c3ccccc3)n2n1 (centres undefined)	-5.7*	-5.7
Cc1ccc(/C=C/C(=O)N2CCN(c3ncccn3)CC2)o1	i	8.9*
Cc1ccc(NC(=O)c2ccc(Cl)c(N3C(=O)CCC3=O)c2)cc1	i	0.68
Cc1cc(C)c(C#N)c(N2CCN(c3ccccc3)CC2)n1	i	nt
CCOc1ccc(-n2ccc(=O)c(C(=O)O)n2)cc1	i	nt

High-throughput results from PubChem.
